Inconclusive results are not listed. Activity calls are given as the source filed them. Unless noted, calls follow the shape of the dose curve; as a rule, active = well fitted curve in the direction sought with a large enough effect in the repeat runs; inconclusive = weak or mixed curves; inactive = flat fitted curve, though single readings scatter.

Experiment [1] is described as follows: qHTS assay to test for compound auto fluorescence at 535 nm (green) in HEK293 cells (AID 720680).
Experiment [2] is described as follows: qHTS assay to test for compound auto fluorescence at 460 nm (blue) in HEK293 cell free culture (AID 720681). In a few lines: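 Compounds were added to cell-free DMEM with 10% FBS and fluorescence read directly. The blue channel used 405 nm excitation and 460 nm emission, with triamterene as the reference fluorophore.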
Experiment [3] in a line: qHTS assay to test for compound auto fluorescence at 535 nm (green) in HEK293 cell free culture (AID 720682). The method in brief:
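Read-out: 485/535 nm fluorescence intensity, calibrated against fluorescein. Medium only (DMEM + 10% FBS, no cells); test compound or DMSO vehicle added by pintool before plate reading.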
(In general: Quantitative high-throughput screening tests each substance at several concentrations.)

The nature of experiment [4]: qHTS assay to test for compound auto fluorescence at 590 nm (red) in HEK293 cell free culture (AID 720683). The method in brief: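 Cell-free wells of DMEM with 10% FBS received compound, and intrinsic fluorescence was read at excitation/emission 540/590 nm. Values expressed as equivalence to Rose Bengal sodium.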
Experiment [5] is described as follows: qHTS assay to test for compound auto fluorescence at 590 nm (red) in HepG2 cell free culture (AID 720684). The method in brief:
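Compound was pinned into wells holding MEM with 10% FBS and no cells, and red fluorescence was read at Ex/Em 540/590 nm. Signal is expressed as auto fluorescence equivalency relative to Rose Bengal sodium.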

Experiment [6] is described as follows: qHTS assay to test for compound auto fluorescence at 460 nm (blue) in HepG2 cell free culture (AID 720685). In a few lines: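 Compound (23 nL) or DMSO pinned into cell-free MEM with 10% FBS; blue fluorescence read at 405/460 nm excitation/emission, expressed as auto-fluorescence equivalency to triamterene.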
Experiment [7] can be described thus: qHTS assay to test for compound auto fluorescence at 535 nm (green) in HepG2 cell free culture (AID 720686).
Experiment [8] can be described thus: qHTS assay to test for compound auto fluorescence at 460 nm (blue) in HepG2 cells (AID 720687). In a few lines:
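HepG2 cells in MEM with 10% FBS, attached overnight at 37 C, were exposed to compound or DMSO for 1 hr at 37 C, 5% CO2. Blue fluorescence was read at 405/460 nm, with triamterene as reference fluorophore.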

Experiment [9] deals with Glucocorticoid receptor (Homo sapiens) (UniProt P04150). The experiment can be described thus: qHTS assay to identify small molecule agonists of the glucocorticoid receptor (GR) signaling pathway (AID 720691; active = well fitted activation curve with a large enough effect in the signal ratio in the repeat runs, not every such curve was filed as active; the % refers to the signal ratio; also: potency is read from the fitted curve at half-maximal effect). The settings on record: GR-bla HeLa, beta-lactamase reporter ratio, 18 h; activation: at 62.4 µM (top of the series). The method in brief: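 Beta-lactamase reporter activity, read as fluorescence intensity, was measured in GR-bla HeLa cells exposed to compounds for 18 h at 37 C and then loaded with LiveBLAzer B/G FRET substrate for 2 h at room temperature.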

The target is the same in experiment [10]. Description: qHTS assay to identify small molecule antagonists of the glucocorticoid receptor (GR) signaling pathway (AID 720692; active = well fitted inhibition curve with a large enough effect in the signal ratio in the repeat runs, not every such curve was filed as active; the % refers to the signal ratio; also: potency is read from the fitted curve at half-maximal effect). In a few lines: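 Fluorescence from cleaved LiveBLAzer B/G FRET substrate reports GRE-driven beta-lactamase in HeLa cells; compounds are tested against 5 nM dexamethasone (final) over 18 h at 37 C, substrate incubation 2 h at room temperature.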

Glucocorticoid receptor (Homo sapiens), sequence (P04150 whole entry, looked up): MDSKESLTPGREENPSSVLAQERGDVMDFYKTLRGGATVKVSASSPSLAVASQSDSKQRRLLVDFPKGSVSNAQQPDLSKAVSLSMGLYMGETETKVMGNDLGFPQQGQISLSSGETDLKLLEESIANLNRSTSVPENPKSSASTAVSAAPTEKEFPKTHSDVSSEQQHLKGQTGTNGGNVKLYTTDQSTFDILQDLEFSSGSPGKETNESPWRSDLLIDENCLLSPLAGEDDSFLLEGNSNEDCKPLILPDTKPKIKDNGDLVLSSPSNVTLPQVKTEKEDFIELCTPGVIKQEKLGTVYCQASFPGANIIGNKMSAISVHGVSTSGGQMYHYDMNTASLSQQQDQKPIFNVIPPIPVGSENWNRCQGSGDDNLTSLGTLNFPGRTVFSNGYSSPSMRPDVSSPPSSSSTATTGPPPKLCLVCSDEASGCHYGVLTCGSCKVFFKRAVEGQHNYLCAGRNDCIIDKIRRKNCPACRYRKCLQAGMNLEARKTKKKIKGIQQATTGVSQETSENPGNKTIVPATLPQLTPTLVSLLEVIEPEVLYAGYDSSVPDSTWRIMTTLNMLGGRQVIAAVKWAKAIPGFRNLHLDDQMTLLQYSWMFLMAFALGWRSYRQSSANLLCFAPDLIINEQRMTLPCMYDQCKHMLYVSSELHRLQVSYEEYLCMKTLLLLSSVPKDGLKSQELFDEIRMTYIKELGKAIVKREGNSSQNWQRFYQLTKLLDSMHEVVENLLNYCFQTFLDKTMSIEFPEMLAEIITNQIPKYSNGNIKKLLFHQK

For the compound `Cc1c(N)nc(C(CC(N)=O)NCC(N)C(N)=O)nc1C(=O)NC(C(=O)NC(C)C(O)C(C)C(=O)NC(C(=O)NCCc1nc(-c2nc(C(=O)NCCCN[C@@H](C)c3ccccc3)cs2)cs1)C(C)O)C(O[C@@H]1O[C@@H](CO)[C@@H](O)[C@H](O)[C@@H]1O[C@H]1O[C@H](CO)[C@@H](O)[C@H](OC(N)=O)[C@@H]1O)c1cnc[nH]1` (stereo not given in full), the Potency result in experiment [1], in experiment [2], in experiment [3], in experiment [4], in [5] and in experiment [7] was “inactive” in each case. The Potency result in experiment [9] and in [10] was “inactive” throughout. The result in [6] and in experiment [8] was inactive.
Regarding `CCCCCCCCCCCCCCCC(=O)OCC(COC(=O)CCCCCCCCCCCCCCC)OC(=O)CCCCCCCCCCCCCCC`, the Potency result in [1], in experiment [2], in [3], in experiment [4], in experiment [5] and in experiment [7] was “inactive” each time. Besides, the Potency entry in experiment [9] and in [10] was “inactive” throughout. Further, the call in [6] and in [8] was inactive.
Take `CS(=O)(=O)OCC(O)C(O)COS(C)(=O)=O` (stereo not given): the Potency entry in experiment [1], in experiment [2], in experiment [3], in [4], in experiment [5] and in [7] was “inactive” each time. The Potency result in experiment [9] and in experiment [10] was “inactive” throughout. Besides, the call in experiment [6] and in [8] was inactive.
As for `CC1(C)S[C@@H]2[C@H](NC(=O)[C@H](NC(=O)N3CCN(S(C)(=O)=O)C3=O)c3ccccc3)C(=O)N2[C@H]1C(=O)O`, the Potency result in experiment [1], in experiment [2], in experiment [3], in [4], in experiment [5] and in [7] was “inactive” in each case. The Potency result in experiment [9] and in experiment [10] was “inactive” each time. Further, the outcome in experiment [6] and in experiment [8] was inactive.
For the compound `Cn1nnnc1SCC1=C(C(=O)O)N2C(=O)[C@@H](NC(=O)[C@H](O)c3ccccc3)[C@H]2SC1`, the Potency result in [1], in experiment [2], in [3], in experiment [4], in experiment [5] and in [7] was “inactive” throughout. Also, the Potency entry in [9] and in [10] was “inactive” each time. The call in experiment [6] and in experiment [8] was inactive.
`NCCCC[C@H](N)C(=O)O`: the Potency result in experiment [1], in [2], in experiment [3], in [4], in [5] and in experiment [7] was “inactive” each time. For the same compound, the Potency entry in experiment [9] and in experiment [10] was “inactive” each time. Moreover, the result in [6] and in experiment [8] was inactive.
`C[Se]CCC(N)C(=O)O` (stereo not given): the Potency entry in experiment [1], in experiment [2], in experiment [3], in experiment [4], in [5] and in experiment [7] was “inactive” in each case. Besides, the Potency result in experiment [9] and in [10] was “inactive” in each case. Moreover, the compound was called inactive in experiment [6] and in experiment [8].
As to `O=C(OCCO)c1ccccc1O`, the Potency entry in experiment [1], in experiment [2], in [3], in [4], in experiment [5] and in experiment [7] was “inactive” each time. Moreover, the Potency entry in experiment [9] and in [10] was “inactive” in each case. The result in experiment [6] and in experiment [8] was inactive.
In the case of `C[C@H](CSC(=O)c1ccccc1)C(=O)N1C[C@@H](Sc2ccccc2)C[C@H]1C(=O)O`, the Potency entry in experiment [1], in [2], in [3], in experiment [4], in experiment [5] and in [7] was “inactive” in each case. The Potency entry in [9] and in experiment [10] was “inactive” in each case. Moreover, the compound was classed as inactive in experiment [6] and in experiment [8].
In the case of `CN[C@@H]1CCc2[nH]c3ccc(C(N)=O)cc3c2C1`, the Potency result in experiment [1], in experiment [2], in experiment [3], in experiment [4], in [5] and in [7] was “inactive” in each case. The Potency result in experiment [9] and in experiment [10] was “inactive” throughout. Further, the outcome in experiment [6] and in experiment [8] was inactive.
For `O=C(O[C@H]1CN2CCC1CC2)N1CCc2ccccc2[C@@H]1c1ccccc1`, the Potency entry in experiment [1], in [2], in experiment [3], in experiment [4], in experiment [5] and in experiment [7] was “inactive” in each case. Further, the Potency result in experiment [9] and in experiment [10] was “inactive” in each case. Moreover, the outcome in experiment [6] and in [8] was inactive.
In the case of `CC(=O)Oc1c(C)cc(OCC(O)CNC(C)C)c(C)c1C` (stereo not given), the Potency entry in [1], in [2], in experiment [3], in experiment [4], in [5] and in [7] was “inactive” each time. The Potency entry in [10] is “inactive”. Further, the compound was classed as inactive in experiment [6] and in experiment [8]. In [9], the Potency is 21.3 µM (active).
Take `CCN(CC)CCC(=O)N1c2ccccc2Sc2ccc(C(F)(F)F)cc21`: the Potency result in experiment [1], in experiment [2], in experiment [3], in experiment [4], in [5] and in [7] was “inactive” in each case. The Potency result in experiment [9] was “inactive”. Moreover, the call in [6] and in experiment [8] was inactive. Besides, the Potency in experiment [10] is 23.9 µM (active).
Regarding `O=[n+]1ccn([O-])c2ccccc21`, the Potency entry in experiment [1], in [2], in experiment [3], in [4], in experiment [5] and in [7] was “inactive” throughout. The Potency entry in experiment [9] and in experiment [10] was “inactive” in each case. Further, the compound was called inactive in experiment [6] and in experiment [8].
Regarding `NS(=O)(=O)c1cc2c(cc1Cl)NC(Cc1ccccc1)NS2(=O)=O` (stereo not given), the Potency result in [1], in experiment [2], in experiment [3], in [4], in [5] and in experiment [7] was “inactive” in each case. For the same compound, the Potency result in experiment [9] and in experiment [10] was “inactive” each time. Besides, the compound was classed as inactive in [6] and in [8].
Consider `C[C@]12CCC(=O)C[C@@H]1CC[C@@H]1[C@@H]2CC[C@]2(C)C=CC[C@@H]12`, for which the Potency result in experiment [1], in experiment [2], in experiment [3], in experiment [4], in experiment [5] and in [7] was “inactive” in each case. Besides, the Potency entry in experiment [9] and in experiment [10] was “inactive” throughout. Besides, the compound was called inactive in experiment [6] and in [8].
With `CCCCCCCCCCCCCCCCCCCCCCO`, the Potency entry in experiment [1], in [2], in experiment [3], in experiment [4], in experiment [5] and in experiment [7] was “inactive” each time. The Potency result in [9] and in experiment [10] was “inactive” each time. The result in experiment [6] and in [8] was inactive.
`CCC(CN)CC(C)CCNCC(O)CNCC(C)CC(CC)CN` (stereo not given): the Potency result in experiment [1], in [2], in experiment [3], in experiment [4], in experiment [5] and in experiment [7] was “inactive” throughout. In addition, the Potency entry in experiment [9] and in [10] was “inactive” in each case. Further, the outcome in [6] and in experiment [8] was inactive.
For the compound `CNCC(O)c1ccc(OC(=O)C(C)(C)C)c(OC(=O)C(C)(C)C)c1` (stereo not given), the Potency result in experiment [1], in [2], in [3], in experiment [4], in [5] and in [7] was “inactive” in each case. Besides, the Potency entry in experiment [9] and in [10] was “inactive” each time. Moreover, the compound was classed as inactive in experiment [6] and in [8].
Consider `N[C@@H](C(=O)N[C@@H]1C(=O)N2C(C(=O)O)=C(CSc3cn[nH]n3)CS[C@H]12)c1ccc(O)cc1`, for which the Potency entry in [1], in experiment [2], in [3], in experiment [4], in experiment [5] and in [7] was “inactive” each time. The Potency result in experiment [9] and in experiment [10] was “inactive” each time. For the same compound, the outcome in [6] and in experiment [8] was inactive.

The record behind these values is PubChem BioAssay (Tox21).
